# Most compounds without a hit are left out; they make up all but 19% or so of the library.
# TDP1 cell CPT: DT40-hTDP1 cell growth loss with CPT; chicken DT40 Tdp1-/-;hTDP1 cells + 20 nM CPT, ATP luminescence, 48 h; Potency, µM (top dose mostly 46.2 µM), without a hit: at the highest dose activity change, negative = growth inhibition, hits mostly inhibitors; 420,000 compounds, 12% hits; note: potency is the fitted concentration of half-maximal effect; nearly all actives have a fitted effect of over 55% in size
#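 Cell growth measured by CellTiter-Glo luminescence after a minimum 48 h, 37 C compound exposure with 20 nM CPT in Tdp1-knockout DT40 cells stably expressing hTDP1, seeded 400/well; qHTS titration format.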
# HT1080 IDH1KD tx: HT-1080 IDH1 knockdown cell toxicity (counter line); HT-1080 IDH1 knockdown viability, ATP luminescence, 48 h; Potency, µM (doses to about 46.1 µM), for inactives: at the top dose activity, negative = toxicity, usual class: cytotoxic; 360,000 compounds, 2% hits;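 note: potency is the fitted concentration of half-maximal effect; 0% = DMSO wells and -100% = cell-free medium wells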
#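 Luminescent ATP read-out (CellTiter-Glo, 10 min at room temperature) after 48 h compound exposure at 37 °C gave viability of IDH1-knockdown HT-1080 cells. Activity was normalised to DMSO and cell-free wells, then fitted as concentration-response curves.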
# IL-1B inflam inh: inhibitors of inflammasome signaling (IL-1 beta secretion) | AID 743279 | 360,000 compounds, 4.7% hits | activity change, % at 57.5 µM | THP-1 LPS/ATP IL-1B secretion, AlphaLISA, 16 h; hits give low values; in the data active = activity change below about -50%; inconclusive = mostly about -30% to -49%
#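 THP-1 cells pretreated 1 hr with compounds (up to 57.5 uM final), then stimulated with LPS (250 ng/mL final) plus ATP (1.25 mM final); secreted IL-1B measured by AlphaLISA after 16 hr, decreased signal indicating inhibition.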
# HT1080NT lethal: kills 2HG-producing HT-1080-NT fibrosarcoma cells; HT-1080-NT fibrosarcoma viability, CellTiter-Glo ATP luminescence, 48 h; Potency, µM (series often up to 46.1 µM), for the others: at the highest dose activity, negative = less viability, most hits filed as cytotoxic; 360,000 compounds, 1.6% hits; AID 686970;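 note: NT is the 2HG producing partner of a matched IDH1 knockdown line; potency is the fitted concentration of half-maximal effect; 0% = DMSO-treated cells and -100% = media-only wells without cells; nearly all actives have a fitted effect of over 55% in size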
#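 Luminescent CellTiter-Glo readout after 48 hours of compound exposure at 37 degrees C defined viability of HT-1080-NT cells. Activity was normalized to DMSO wells and cell-free media wells; concentration-response curves were fitted and assigned curve classes.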
# TDP1 cell noCPT: qHTS for Inhibitors of human tyrosyl-DNA phosphodiesterase 1 (TDP1): qHTS in cells in absence of CPT. AID 686978, 2013. Potency, µM (series often up to 46.2 µM), for inactives: at the highest dose activity change, negative = growth inhibition, actives largely listed as inhibitors. DT40 Tdp1-/- hTDP1 cells, no CPT, ATP luminescence, 48 h. 420,000 compounds, 15% hits; note: potency is the fitted concentration of half-maximal effect; nearly all actives have a fitted effect of over 55% in size
#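 Growth kinetics read by CellTiter-Glo luminescence after ≥48 hr at 37 °C. Cells: DT40 Tdp1-/- stably carrying human TDP1, 400 per well, compound exposure in the absence of CPT (DMSO vehicle).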
# ELG1 DNA repair: blocks ELG1-dependent DNA repair in HEK293T cells; HEK293T ELG1-luciferase reporter, luminescence, 16 h; DNA damage induced by 5-fluorouridine; Potency, µM (titrated, usually from 46.1 µM), for the others: at the highest dose activity change, negative = inhibition, actives largely listed as inhibitors; 330,000 compounds, 2.3% hits; AID 504467; note: potency is the fitted concentration of half-maximal effect; nearly all actives have a fitted effect of over 55% in size
#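 Luminescence from the luciferase reporter, measured 30 min after ONE-Glo reagent at room temperature, was the read-out. Beforehand, 2,000 cells per well were exposed for 16 hr at 37 °C to 5-fluorouridine together with compound or vehicle.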
# * marks the source's active call; other numbers are inactive results; ? = inconclusive; · = not tested or not shown; [ ] = dose if it differs, or a comment. Unless noted, calls come from the whole dose curve; as a rule, active = well fitted curve in the direction sought with a large enough effect; inconclusive = small, poorly fitted or top-dose-only effect, or another doubt; inactive = no such curve, though single readings can be large; an effect the other way counts as inactive or inconclusive. Unless noted, % is set by controls: 0 for no effect and ±100 for the full control effect.
SMILES,TDP1 cell CPT,HT1080 IDH1KD tx,IL-1B inflam inh,HT1080NT lethal,TDP1 cell noCPT,ELG1 DNA repair
COc1cccc2[nH]c(C(=O)NN)c(N)c12,?,-11%,25,-2%,16µM*,?
C[C@H](NC(=O)N1CCn2c1nc1ccccc12)C(=O)N1CCCCC1,16µM*,10%,-19,14%,?,0%
COc1ccc(-n2nc(C(=O)Nc3cccc(C)n3)c3c4ccccc4n(C)c3c2=O)cc1,2%,·,·,·,4%,·
Cc1ccc(CN(Cc2ccco2)c2cnc(S(C)(=O)=O)nc2C(=O)Nc2ccccc2Br)o1,9.2µM*,·,·,·,8.2µM*,·
Cc1ccc(-c2nc(N/N=C/c3cccnc3)c3ccccc3n2)cc1,23µM*,?,?,11µM*,18µM*,?
Cc1ccc(S(=O)(=O)Nc2ccc(C(OC(=O)c3ccccc3[N+](=O)[O-])(C(F)(F)F)C(F)(F)F)cc2)cc1,?,?,-88*,-13%,?,?
COc1ccc(CCNC(=O)/C(C#N)=C2\N=C(NC(=O)c3ccco3)c3ccccc32)cc1,?,6%,9,?,16µM*,7.3µM*
O=C(O)C1C2CCC(O2)C1C(=O)Nc1cnn(Cc2ccccc2)c1 (configuration not stated),-20%,1%,16,-2%,-3%,?
CCCn1c(SCC(=O)N2N=C3/C(=C/c4ccc(OC)cc4)CCCC3C2c2ccc(OC)cc2)n[nH]c1=O (configuration not stated),?,12µM*,-25,7.3µM*,?,?
O=C(CSc1nc2c(sc3ccccc32)c(=O)n1CCCC(=O)NC1CCCC1)Nc1ccc(F)cc1,-19%,·,·,·,-4%,·
N#CC1=C(N)N2C(=C(C#N)C13CCCCC3)SC1CCCCC12O (configuration not stated),10µM*,2%,11,2%,13µM*,0%
Cc1ccc(S(=O)(=O)Nc2ccccc2F)cc1C(=O)OC(C)C(=O)N1CCOCC1 (configuration not stated),7%,-1%,7,-1%,0%,-4%
C=N[C@@H](C(=O)N[C@@H]1C(=O)N2[C@@H]1SC(C)(C)[C@@H]2C(=O)O)c1ccccc1,-21%,·,·,·,-11%,·
COCCCNC(=S)N1CCN(c2nc(-c3ccc(Cl)cc3)cs2)CC1,?,-15%,-5,-17%,18µM*,·
O=C(CSCc1ccc(Cl)cc1)Nc1ccccc1C(=O)N1CCOCC1,-25%,9%,-11,2%,?,-4%
CN(Cc1ccccc1)C1=CC(=[N+]2CCCCC2)CC(C)(C)C1,0.15µM*,?,-70*,?,0.01µM*,?
F[B-](F)(F)c1cc2cc(Br)ccc2s1,-13%,-14%,-62*,-16%,-21%,·
Cc1nc(-c2ccc(S(=O)(=O)N3CCN(c4ccccc4)CC3)cc2)co1,-23%,0%,17,-1%,?,-5%
O=C(COc1ccccc1)Nc1ccc2nc(SCC(=O)N3CCCC3)sc2c1,?,·,·,·,23µM*,·
O=c1c2ccccc2nc(SCc2ccc([N+](=O)[O-])cc2)n1CCCO,10µM*,?,-13,?,6.5µM*,?
Cc1ccc(Cl)cc1NC(=O)N1CCc2cc(S(=O)(=O)N3CCC(C)CC3)ccc21,-26%,·,·,·,-11%,·
CCOC(=O)C1(C#N)Cc2ccccc2C1,8%,5%,18,0%,7%,·
COc1ccc(OCc2cc(C(=O)NC(C)Cc3cccnc3)no2)c(Cl)c1 (configuration not stated),?,-19%,-15,-2%,23µM*,11%
